HT1080 IDH1KD tx = kills HT-1080 cells with IDH1 knockdown; HT-1080 IDH1 knockdown viability, ATP luminescence, 48 h; Potency, µM (series often up to 46.1 µM), for inactives: top-dose activity, negative = toxicity, most hits filed as cytotoxic; actives 2% (n = 360,000); AID 686971;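 also: potency is read from the fitted curve at half-maximal effect; 0% = DMSO wells and -100% = cell-free medium wells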
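In this qHTS, HT-1080 cells depleted of IDH1 are exposed for 48 h at 37 °C to compound titrations. Toxicity is scored from CellTiter-Glo luminescence, with DMSO as full viability and medium alone as none.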
HT1080NT lethal = kills 2HG-producing HT-1080-NT fibrosarcoma cells. HT-1080-NT fibrosarcoma viability, CellTiter-Glo ATP luminescence, 48 h. Potency, µM (titrated, usually from 46.1 µM), for inactives: at the highest dose activity, negative = less viability, most hits filed as cytotoxic. actives 1.6% (n = 360,000). AID 686970;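 also: NT is the 2HG producing partner of a matched IDH1 knockdown line; potency is read from the fitted curve at half-maximal effect; 0% = DMSO-treated cells and -100% = media-only wells without cells; nearly all actives have a fitted effect of over 55% in size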
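Luminescent CellTiter-Glo readout after 48 hours of compound exposure at 37 degrees C defined viability of HT-1080-NT cells. Activity was normalized to DMSO wells and cell-free media wells; concentration-response curves were fitted and assigned curve classes.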
KB-3-1 tox = KB-3-1 parental cell cytotoxicity | KB-3-1 viability, CellTiter-Glo ATP luminescence, 72 h | actives 1.4% (n = 400,000) | Potency, µM (series often up to 46.1 µM), hits mostly cytotoxic; also: potency is read from the fitted curve at half-maximal effect; nearly all actives have a fitted effect of over 60% in size
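KB-3-1 parental drug-naive adenocarcinoma cells in DMEM/10% FBS, incubated 72 h at 37 C with pin-transferred compounds across a concentration series. Viability by CellTiter-Glo luminescence; concentration-response curves fitted after normalization.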
KB-V1 cytotox = kills drug-selected multidrug resistant KB-V1 cells. AID 1347076. KB-V1 MDR cells viability, CellTiter-Glo, 72 h. actives 3.4% (n = 400,000). Potency, µM (titrated, usually from 46.1 µM), actives largely listed as cytotoxic; also: potency is read from the fitted curve at half-maximal effect; nearly all actives have a fitted effect of over 60% in size
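KB-V1 cells (P-gp-expressing MDR subline of KB-3-1) in phenol-red-free DMEM with 10% FBS were exposed to library compounds over a concentration series for 72 h at 37 degrees C. Viability read by CellTiter-Glo luminescence; concentration-effect curves fitted after normalization.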
IL1B secr inh = blocks inflammasome-driven IL-1 beta release | THP-1 LPS/ATP IL-1B secretion, AlphaLISA, 16 h; stronger effect = lower value | activity change, % at 57.5 µM | actives 4.7% (n = 360,000) | AID 743279; in the data active = activity change below about -50%; inconclusive = mostly about -30% to -49%
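Secreted IL-1B measured by AlphaLISA bead assay after 16 h compound exposure of THP-1 cells; compounds (final up to 57.5 uM) added 1 h before LPS (250 ng/mL) and ATP (1.25 mM) stimulation; lower signal means less secretion.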
* hit, by the source's call; i = inactive; ? = inconclusive; nt = not tested or not shown; [ ] = another dose, or the depositor's remark. An excerpt weighted towards active compounds, which were near 8.8% of everything screened. Unless noted, calls follow the shape of the dose curve; as a rule, active = well fitted curve in the direction sought with a large enough effect; inconclusive = small, poorly fitted or top-dose-only effect, or another doubt; inactive = no such curve, though single readings can be large; an effect the other way counts as inactive or inconclusive. Unless noted, % is scaled to controls: 0 for no effect and ±100 for the full control effect.

SMILES	HT1080 IDH1KD tx	HT1080NT lethal	KB-3-1 tox	KB-V1 cytotox	IL1B secr inh
COC(=O)C1=C(C)NC(C)=C(C(=O)OC)C1C(=O)OCC(=O)N1CCCCC1C (configuration not stated)	-4.6%	-2.8%	i	i	3.5
COc1ccc(-n2nc3c(c2NC(=O)C(=O)NCc2ccccc2)CSC3)cc1	nt	nt	i	i	nt
CC(C)CC(=O)N(Cc1ccccc1)S(=O)(=O)c1ccc2c(c1)oc(=O)n2C	nt	nt	i	i	nt
COc1cccc(CN2CCC(C(=O)NC(C)c3cccc4ccccc34)CC2)c1 (configuration not stated)	?	?	i	i	?
COc1cc(/C=C/C(=O)c2ccc(NS(=O)(=O)c3ccc(C)cc3)cc2)ccc1OC(F)F	?	?	i	?	-92.5*
CCCCCCCCCc1nc2sc3c(c2c(=O)n1NC(=O)c1ccc([N+](=O)[O-])cc1)CC(C)(C)OC3	?	?	i	?	0.6
CCC(=O)Nc1cc2c(C)cc(=O)oc2cc1C	14.5%	9.6%	i	i	16.7
COc1ccc(-c2nnc(SCC(=O)Nc3cccc(Cl)c3C)nc2-c2ccc(OC)cc2)cc1	nt	nt	i	i	nt
C=CCn1c(SCC(=O)c2[nH]c(C)c(C(=O)OCC)c2C)nc2scc(-c3ccc(OC)cc3)c2c1=O	-18.2%	-19.9%	4.61µM*	?	44.5
Cc1cc(=O)oc2cc(OCCCC[n+]3ccccc3)ccc12	3.2%	18.9%	i	i	-9.8
CCNCC(=O)N1c2ccccc2CCc2ccc(NC(=O)OCC)cc21	-9.3%	0.5%	i	i	-69.4*
COc1ccc(-c2cc3nc(C)cc(N4CCN(C(=O)c5cccnc5)CC4)n3n2)cc1	-2.0%	-0.5%	?	?	-18.8
CC/C(=N/NC(=O)c1ccc2c(c1)OCO2)c1ccccc1O	23.1µM*	-19.2%	?	?	225.8
O=C(NCc1ccncc1)[C@@H]1CCCN1C(=O)[C@@H]1CCCN1C(=O)c1cccc2ccccc12	3.4%	4.4%	i	i	-102.7*
COc1cc(/C=N/NC(=S)NC2CC3CC2C2C=CCC32)ccc1O (configuration not stated)	?	18.4µM*	?	?	-14.1
CC(=O)Nc1nc(-c2ccc3c(c2)CCN3C(=O)C2CC2)c(C)s1	?	-26.6%	?	14.6µM*	-5.4
CC(C)OC(=O)/C(=C\c1cccc2ccccc12)NC(=O)c1ccccc1	-11.7%	8.7%	i	?	-78.5*
c1ccc(-c2cc3c(ccc4nonc43)nn2)cc1	8.6%	6.5%	i	i	2.2
O=C(NC1CCCCC1)C(c1cccnc1)N(C(=O)CCl)c1ccc(F)cc1 (configuration not stated)	10.3µM*	13µM*	i	16.4µM*	-103.3*
O=C(Nc1ccc(CN2CCOCC2)cc1)c1ccc(-c2cc(Cl)ccc2Cl)o1	?	?	?	?	-64.1*
COc1ccc(C(=O)OCC(=O)c2ccc(C3CCCCC3)cc2)cc1	-8.5%	-6.2%	i	i	-23.4
CCN(CC)C(=O)c1sc2c(c1C)c(=O)n(-c1ccccc1)c(=O)n2CC(=O)Nc1ccc(C)cc1C	nt	nt	i	i	nt
CCc1c(C2(O)CCCCC2)[nH]c2ccc(C(F)(F)F)cc12	-11.9%	?	?	i	-51.7*
NC(=O)c1c(NC(=O)c2ccco2)sc2c1CCCC2	nt	nt	i	i	nt
Cc1nnsc1Sc1ccccc1C(=O)O	12.0%	11.5%	i	?	0.6
SMILES	HT1080 IDH1KD tx	HT1080NT lethal	KB-3-1 tox	KB-V1 cytotox	IL1B secr inh
Cc1cccc(NC(=O)c2ccc(S(=O)(=O)NCc3cccnc3)cc2)c1	-14.3%	-1.4%	?	20.6µM*	45.9
Nc1ccccc1C(=O)N1O[C@@H]2C=C[C@H]1CC2	1.6%	6.4%	i	i	0.6
CC(C)NC(=S)NC(=O)/C=C/c1ccc(F)cc1	2.0%	-3.4%	i	i	-53.3*
CC(=O)Nc1ccc(NC(=O)c2cccc(-c3cc4ccccc4oc3=O)c2)cc1	4.1%	23.9%	?	i	2.8
CC(C)(C)NC(=O)CSc1nnc(C2CC2)n1-c1ccccc1	22.1%	10.2%	?	?	-1.3
CCOC(=O)c1c(-c2ccc(OC)c(OC)c2)csc1NC(=O)C1CCCO1 (configuration not stated)	-4.6%	-20.0%	i	?	-66.8*
O=C(NCc1cc(Cl)cc(Cl)c1)c1ccc2sc([C@H]3C[C@H](O)[C@@H](CO)O3)nc2c1	-0.6%	-24.5%	i	?	31.0
O=C1NC[C@@H](CCCCN2C[C@H](Cc3ccccc3)N(CC3CCCCC3)C(=O)C2=O)N(CCc2ccc(O)cc2)C1=O	15.4%	16.7%	i	i	9.4
O=C(/C=C/Nc1cccc(C(F)(F)F)c1)c1ccc(Oc2ncccn2)cc1	1.3%	2.0%	i	20.6µM*	3.9
CN(C(=S)NC(=O)/C=C/c1ccc(F)cc1)C1CCCCC1	15.0%	?	i	i	-66.3*
Cc1cnc(C(=O)NNC(=O)c2ccc(Br)cc2)cn1	20.6µM*	?	?	i	77.0
O=C(c1ccc(N2CCN(C(=O)c3cccc(F)c3)CC2)cc1)c1cccc(F)c1	-17.5%	-28.7%	i	4.11µM*	?
CCOC(=O)N1CCC(N(C(=O)Nc2cccc(OC)c2)C(C)CC)CC1 (configuration not stated)	-1.5%	-27.4%	i	18.4µM*	16.1
COc1ccc(NC(=O)CC(C)S(=O)(=O)c2cc3c(cc2C)NC(=O)CO3)cc1OC (configuration not stated)	nt	nt	i	i	nt
O=C1c2[nH]nc(-c3ccccc3)c2C(c2ccccc2)N1c1cccc(C(F)(F)F)c1 (configuration not stated)	nt	nt	?	16.4µM*	nt
O=C(CC1C(=O)NCCN1Cc1c(F)cccc1Cl)NCCCN1CCCC1=O (configuration not stated)	1.0%	-0.8%	nt	nt	14.6
CCOC(=O)c1c(NC(=O)c2cccc(N3C(=O)CCC3=O)c2)sc(C)c1C	-0.8%	6.8%	i	10.3µM*	-14.6
O=C(COC(=O)/C=C/C(=O)OCC(=O)NC12CC3CC(CC(C3)C1)C2)NC12CC3CC(CC(C3)C1)C2	?	?	?	i	-93.2*
COCCCn1c(=O)/c(=C/c2ccccc2OC(F)F)s/c1=C(\C#N)C(=O)NCCOC	2.2%	1.7%	i	?	35.2
CCC(c1ccccc1)C(CC)c1cc(O)c(O)c(O)c1 (configuration not stated)	?	?	i	?	-78.3*
COc1cccc(C2c3[nH]c4ccccc4c3CCN2C(=O)c2ccccc2F)c1OC (configuration not stated)	?	?	i	i	?

High-throughput results from PubChem.
